High-throughput results: PubChem, National Center for Advancing Translational Sciences (NCATS)
ALDH1A1 block: ALDH1A1 (human) enzyme inhibition; P00352; Purified ALDH1A1, NADH fluorescence, propionaldehyde substrate; Potency, µM (series often up to 75.3 µM), for inactives: at the highest dose activity, negative = inhibition, usual class: inhibitors; 7.3% of 220,000 active; AID 1030;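 note: potency is the fitted concentration of half-maximal effect; plate controls were no enzyme wells and a reference inhibitor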
Target sequence (P00352 whole entry, looked up): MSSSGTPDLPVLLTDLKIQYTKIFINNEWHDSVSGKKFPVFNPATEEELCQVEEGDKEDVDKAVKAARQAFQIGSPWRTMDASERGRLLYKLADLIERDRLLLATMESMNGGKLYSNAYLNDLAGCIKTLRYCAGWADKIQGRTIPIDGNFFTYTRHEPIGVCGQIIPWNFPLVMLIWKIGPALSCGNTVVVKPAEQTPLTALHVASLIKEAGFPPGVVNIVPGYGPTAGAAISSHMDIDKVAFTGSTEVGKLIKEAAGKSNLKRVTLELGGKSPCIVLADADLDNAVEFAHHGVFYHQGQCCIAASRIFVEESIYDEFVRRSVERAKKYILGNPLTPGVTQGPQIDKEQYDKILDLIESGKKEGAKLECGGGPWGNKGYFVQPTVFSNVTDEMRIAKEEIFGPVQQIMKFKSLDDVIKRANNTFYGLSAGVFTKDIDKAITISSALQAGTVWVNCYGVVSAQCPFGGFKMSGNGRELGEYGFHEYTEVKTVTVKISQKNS
Luc counter: Kinase-Glo luciferase inhibition (counter-screen) | AID 1379 | 0.28% of 200,000 active | Potency, µM (highest dose often 38.3 µM), inactives show at the top dose activity change, negative = inhibition, most hits filed as inhibitors | Kinase-Glo luciferase, ATP luminescence, 8 min | Q27757; active = well fitted inhibition curve with a large enough effect; inconclusive = small, poorly fitted or top-dose-only effect; note: potency is the fitted concentration of half-maximal effect; nearly all actives have a fitted effect of over 60% in size
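Compounds were added to a substrate mix at pH 7.2 (50 mM imidazole, 10 uM ATP, within the enzyme's linear range), followed by Kinase-Glo detection reagent; luminescence was measured after 8 minutes at ambient temperature.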
PNC inhibitor: blocks assembly of the perinucleolar compartment; 3.1% of 140,000 active; activity change (PNC), negative = inhibition, % at 10 µM; AID 2417; PC3M PTB-GFP, PNC prevalence imaging, 16 h; stronger effect = lower value;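 active = readout at or below -70, meaning at least 70% loss of cells showing the perinucleolar compartment, a nuclear body marking cancer cells; inconclusive = readout between -30 and a set limit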;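 note: plate controls were DMSO wells for no effect and camptothecin positive control wells for full effect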
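Compounds are pinned in duplicate onto adhered PC3M cells stably expressing GFP-tagged PTB and incubated 16 h at 37 C. Cells are then fixed, nuclei stained with Hoechst, and PNC-positive cells counted.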
Lamin A splicing: changes lamin A minigene splicing in HeLa cells | HeLa LMNA splicing GFP/RFP minigene ratio, 48 h | 0.01% of 200,000 active | Potency, µM (titrated, usually from 46.1 µM), without a hit: at the highest dose ratio change, negative = inhibition, hits mostly inhibitors; active = well fitted inhibition curve with a large enough effect in the signal ratio, with a control signal flat, not every such curve was filed as active; inconclusive = small, poorly fitted or top-dose-only effect, or effect the other way, or a change in a side signal; the % refers to the signal ratio; note: potency is the fitted concentration of half-maximal effect
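S3 HeLa cells stably expressing lamin A-EGFP splicing minigene plus DsRed2, 600 cells/well, 48 h compound exposure at 37C. Laser-scanning cytometry; analysed as GFP (500-530 nm)/RFP (575-640 nm) total intensity ratio; 0.5% DMSO vehicle.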
HPGD inh: blocks human HPGD enzyme activity. 4.3% of 150,000 active. purified HPGD, NADH fluorescence kinetic, PGE2 substrate. AID 894. Potency, µM, without a hit: at the highest dose activity change, negative = inhibition, most hits filed as inhibitors; note: potency is the fitted concentration of half-maximal effect
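20 nM HPGD preincubated 15 min at room temperature with compound in 50 mM Tris-HCl pH 8, 0.01% Tween 20. Started with 1 mM NAD+ and 30 uM prostaglandin E2; NADH fluorescence (360/450 nm) read 5 times over 30-s intervals, last minus first.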
* = called active by the depositor; ? = inconclusive; · = no result shown; [ ] = another dose, or the depositor's remark. The list is not random: actives were taken first. Their share in the collection is about 10%. Unless noted, calls come from the whole dose curve; as a rule, active = well fitted inhibition curve with a large enough effect (not every such curve was filed as active); inconclusive = small, poorly fitted or top-dose-only effect, or another doubt; inactive = no such curve, though single readings can be large or run the other way. Unless noted, % is set by controls: 0 for no effect and ±100 for the full control effect.

SMILES	ALDH1A1 block	Luc counter	PNC inhibitor	Lamin A splicing	HPGD inh
CCN1CCCc2cc(CN(CCN3CCOCC3)C(=S)Nc3ccc(OC)c(Cl)c3)ccc21	18µM*	3%	·	·	·
O=C(CCN1C(=O)C2CCCCC2C1=O)Nc1ccc(F)c(F)c1F (centres undefined)	10µM*	-3%	·	·	·
COc1cc(CCN2C(=O)N[C@@H](c3ccccc3)C(C(C)=O)=C2C)cc(OC)c1OC	-1%	1%	·	·	-7%
O=C(CSc1ccncc1)Nc1ccc(S(=O)(=O)Nc2nccs2)cc1	10µM*	5%	·	2%[46 µM]	·
COC(=O)c1ccc(C)c(NC(=O)CN(c2ccccc2)S(=O)(=O)N(C)C)c1	12%	1%	·	30%[46 µM]	·
Cc1nn(-c2nc3ccccc3[nH]2)c(N)c1-c1ccc(Cl)cc1	1%	-2%	?	-3%	-22%
Cc1ccc2cc(CN(Cc3ccco3)C(=S)NCC3CCCO3)c(=O)[nH]c2c1 (centres undefined)	-8%	-7%	·	21%[46 µM]	·
O=C(N1CCCCCC1)n1c(Cc2ccccc2)nc2ccccc21	-7%	1%	-119*	-2%	-16%
Cc1ccc(C)c(N/N=C2\CCCNC2=O)c1	0%	-1%	32	3%	-21%
Cc1nn(-c2ccccc2)c(C)c1C(=O)OCC(=O)NC(=O)NC1CCCC1	-14%	·	?	-5%	·
CCn1cc(C(=O)NCCc2ccccc2)c(=O)c2cc(S(=O)(=O)N3CCCC3)ccc21	32µM*	-1%	·	·	·
Cn1c(SCC(=O)c2ccc(F)cc2)nnc1-c1ccccc1N	-9%	-1%	9	?	-14%
CCN1CCN(c2csc3ccc(Br)cc3c2=O)CC1	·	·	·	-3%[46 µM]	·
CCNc1ccc(S(=O)(=O)N(C)C)cc1NCC(=O)Nc1ccc(F)c(Cl)c1	25µM*	1%	?	?	-9%
Cc1noc(C)c1CSc1ccc2ccccc2n1	-1%	-1%	-119*	-13%	-22%
COc1ccc(N2C(=O)C3CCCN3C2c2ccc(C)cc2)cc1 (centres undefined)	20µM*	0%	32	-1%	0%
Cc1nc(NC(=O)c2ccccc2)sc1-c1csc(NCc2ccccc2)n1	?	-11%	?	1%	?
CCOC(=O)N1CCC(NC(=O)c2ccc(CS(=O)(=O)c3c(Cl)cccc3Cl)o2)CC1	?	-1%	-20	-6%	-7%
CC(C)c1ccc(NC(=O)C2CC(=O)N=C(N)S2)cc1 (centres undefined)	18µM*	-4%	-28	10%	-1%
CCCCCCc1nc2ccccc2c(=O)n1NC(=O)c1c(O)c2c(n(CC(C)C)c1=O)CCCC2	?	-4%	?	?	?
O=c1cc(CSc2n[nH]c(-c3ccccc3)n2)[nH]c2ccccc12	·	·	·	-7%[46 µM]	·
O=c1c(N2CCc3ccccc3C2)csc2ccc(F)cc12	·	·	·	-8%[46 µM]	·
CC(C)n1c(SCC(N)=O)nc2c1c(=O)[nH]c(=O)n2C	22µM*	-6%	-10	1%	?
C(=N/n1c2ccccc2c2ccccc21)/c1ccco1	10µM*	0%	?	3%	-14%
CCOc1ccccc1NC(=O)COn1nnc2ccc(Cl)cc21	16µM*	2%	?	19%	?
SMILES	ALDH1A1 block	Luc counter	PNC inhibitor	Lamin A splicing	HPGD inh
COc1ccc(N2CSC3=C(C#N)C(c4cc(OC)c(OC)cc4OC)CC(=O)N3C2)c(OC)c1 (centres undefined)	8.9µM*	-2%	17	6%	10µM*
O=C(CN(c1ccc(Cl)cc1)S(=O)(=O)c1ccc(Cl)c([N+](=O)[O-])c1)NCCc1ccc(F)cc1	11%	0%	-1	?	-5%
C(=C\c1ccccc1)/CSc1nnc(-c2cnccn2)n1Cc1ccco1	22µM*	-2%	9	?	-20%
Cc1ccc(-c2nn(CC(=O)NC3CCCCC3)c3c2cnc2ccc(F)cc23)cc1C	·	·	·	13%[46 µM]	·
N#CCC(=O)N/N=C/c1cn(Cc2ccc(Cl)c(Cl)c2)c2ccccc12	-14%	·	·	·	·
Cc1cc(C)c(NC(=O)C2CC(=O)N(Cc3ccccc3)C2)c(C)c1 (centres undefined)	12%	-1%	·	-1%[46 µM]	·
CCC(C)NC(=O)CSC1=Nc2ccccc2C2=NC(CC(=O)NCc3ccccc3)C(=O)N12 (centres undefined)	?	3%	-100*	-8%	?
Cc1cc2c(ncn2C)c(NS(=O)(=O)c2ccccc2Cl)c1C	-2%	2%	-83*	0%	-2%
CCCS(=O)(=O)N1CCN(C(=O)COc2ccc(-c3ccccc3)cc2)CC1	?	1%	-88*	-10%	-11%
O=C(O)C1CC=CCC1C(=O)Nc1cccc(Cl)c1 (centres undefined)	18µM*	1%	65	4%	-29%
COc1ccc2c(c1)CCc1sc(NC(=O)c3ccco3)nc1-2	22µM*	-6%	-17	-2%	?
C/C(=C\C(=O)C(F)(F)F)Nc1cc(C)cc(C)c1	7%	2%	-85*	-2%	-17%
CN(Cc1nc(-c2ccccn2)no1)S(=O)(=O)c1ccc(Br)cc1	?	0%	21	-3%	22µM*
COc1ccccc1-c1nccc(N2CCN(C)CC2)n1	?	·	·	-2%	·
Cn1nnnc1SCC(=O)c1ccco1	40µM*	-3%	2	4%	-9%
COc1ccc(Cl)cc1NC(=O)CSc1ccc(-c2sc(C)nc2C)nn1	·	·	·	23%[46 µM]	·
O=C1C(=C(c2ccccc2)c2ccccc2)Nc2ccccc21	0.71µM*	11%	?	?	-4%
CC(C)Oc1nnnn1-c1ccccc1	-1%	11%	?	7%	-13%
O=c1c(Cl)nc2cc(Cl)ccc2n1CCNc1ncc(C(F)(F)F)cc1Cl	1%	3%	36	?	-14%
CCCCC(=O)OC1CCC2C3CCc4cc(O)ccc4C3CC[C@]12C (some centres undefined)	-6%	-7%	·	?	-29%
